Data reported in PMC4081100, “A DNA-binding-site landscape and regulatory network analysis for NAC transcription factors in Arabidopsis thaliana”.

These sequences were tested against GST-WRKY1(266-371) (Arabidopsis thaliana, UniProt Q9SI37 266-371) (assay: universal protein binding microarray (PBM); transcription factors of Arabidopsis thaliana; high values mean tight binding). Conditions: protein: recombinant; tags: GST; dsDNA, one strand shown.
GST-WRKY1(266-371), sequence (Q9SI37 266-371): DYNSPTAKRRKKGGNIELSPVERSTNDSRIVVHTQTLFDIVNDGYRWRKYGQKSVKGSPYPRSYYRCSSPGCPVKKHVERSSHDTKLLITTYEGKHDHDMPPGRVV
How it was run: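 Binding is expressed as the normalised enrichment score (E-score). Proteins carrying a GST tag, whether NAC-domain, full-length or DNA-binding-domain forms, were induced in cells, and zinc acetate was added for zinc-finger proteins. After purification on glutathione–Sepharose 4B and quantification by A280 or anti-GST western blot, each was applied in duplicate at 200 to 500 nM final to custom all-10-mer Agilent 4 × 180K arrays made double-stranded by primer extension. Gapped and ungapped 8-mers were scored.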
CGGTCAAG gave a binding signal of 0.483 E-score. AGCGGTCA showed a binding signal of 0.422 E-score. TGACCCAA gave a binding signal of 0.419 E-score. With ATGACCGG the binding signal was 0.407 E-score. Sequence GCCGTCAA has a binding signal of 0.402 E-score. TAGGGTCA showed a binding signal of 0.42 E-score. Sequence CGAAGACC has a binding signal of 0.436 E-score. Work on ATGAGTCA yielded a binding signal of 0.427 E-score. In the case of GCTGACTA, the binding signal is reported as 0.417 E-score. TCCGGTCA showed a binding signal of 0.445 E-score. Sequence GTCAGACA has a binding signal of 0.41 E-score. With GGTCTGAC the binding signal was 0.441 E-score. In the case of CTGACCCA, the binding signal is reported as 0.401 E-score. AGTCTTCG was tested, and the binding signal was 0.427 E-score. In the case of CGTGGACC, the binding signal is reported as 0.444 E-score. In the case of GACCAGTC, the binding signal is reported as 0.406 E-score. In the case of AGTCAGAG, the binding signal is reported as 0.44 E-score. For CCGCTGAC, the binding signal was 0.414 E-score. With CAACGACC the binding signal was 0.421 E-score. Work on ACAGGTCA yielded a binding signal of 0.443 E-score. For GGAGTCAA, the binding signal was 0.476 E-score. CGGGTCAA gave a binding signal of 0.487 E-score. CTCTGACC gave a binding signal of 0.458 E-score. In the case of GCTTTGAC, the binding signal is reported as 0.466 E-score. Sequence TCTGACCA has a binding signal of 0.456 E-score. In the case of GTCAAGGA, the binding signal is reported as 0.455 E-score. GCCTTGAC showed a binding signal of 0.457 E-score. For CGGTCAGC, the binding signal was 0.458 E-score. In the case of CCCGGTCA, the binding signal is reported as 0.445 E-score. In the case of GCTTGACC, the binding signal is reported as 0.482 E-score. In the case of CGACGACC, the binding signal is reported as 0.439 E-score. Sequence ATTGACTC has a binding signal of 0.47 E-score. In the case of ACCAGTCA, the binding signal is reported as 0.421 E-score. Sequence GGCTGACC has a binding signal of 0.431 E-score. ATGACCGA gave a binding signal of 0.405 E-score. For GTCAGCGA, the binding signal was 0.43 E-score. With GACGACCA the binding signal was 0.43 E-score. GAGTCAGC gave a binding signal of 0.418 E-score. With CCGAGTCA the binding signal was 0.409 E-score.
